Test results from PMC7819943, “Rice protein-binding microarrays: a tool to detect cis-acting elements near promoter regions in rice”.
In all, about 68,000 sequences were measured (“fluorescence intensity (a.u.)”: median about 9,100, highest 2% from about 16,000 on). The list comes from a sample in which the highest values are over-represented; it also holds similar and randomly drawn sequences.

These sequences were tested against OsWRKY34 (Oryza sativa, UniProt Q0JBA9 1-250) (assay: protein-binding microarray (RPBM); PBS, 2% BSA, 51.3 ng/ul salmon testes DNA, 50 uM zinc acetate, 200 nM TF, 25 C, 1 h; high values mean tight binding). Conditions: protein: recombinant; tags: N-terminal polyhistidine and DsRed monomer fusion (pET32a); label: CyDye5-dUTP incorporated in the synthesized complementary strand; 3' TTTTT single-stranded linker to array surface; dsDNA, one strand shown.
Chain of OsWRKY34 (Q0JBA9 entry or part of it): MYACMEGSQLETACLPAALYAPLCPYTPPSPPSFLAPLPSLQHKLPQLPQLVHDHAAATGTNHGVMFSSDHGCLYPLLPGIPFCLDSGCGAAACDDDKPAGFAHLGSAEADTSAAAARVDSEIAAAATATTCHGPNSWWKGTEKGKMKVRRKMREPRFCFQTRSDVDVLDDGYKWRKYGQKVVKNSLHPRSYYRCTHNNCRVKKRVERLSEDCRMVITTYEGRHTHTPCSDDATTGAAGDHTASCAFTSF
In short: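 For the binding signal, per-feature fluorescence intensity was read in arbitrary units on an Axon 4000B scanner. Before scanning, a 2% BSA-blocked custom Agilent array made double-stranded with Cy5-dUTP was washed after 1 h at 25 °C with 200 nM protein and 50 µM zinc acetate. The proteins were Ni–NTA-purified transcription factors with N-terminal polyhistidine and DsRed fusions, expressed in E. coli BL21-CodonPlus.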

Sequence	binding signal
CACGCGATGAAATCATCTGCGCATCCTGTACTTTCAATTTCGGAGTCACCTAGTGCAG	8030 fluorescence intensity (a.u.)
CAACGAAAATACTAACAACATGCACCTGGCCGCGTTGACCCGGAGTCACCTAGTGCAG	13900 fluorescence intensity (a.u.)
CCGTTTCATATTTAAATTGTTTTGACTTTTTTATAGTTAACGGAGTCACCTAGTGCAG	8140 fluorescence intensity (a.u.)
AGGTAGTCAAGGTGGACTTATTCCTTTTGTTTCTTCCATTCGGAGTCACCTAGTGCAG	8900 fluorescence intensity (a.u.)
TACTTCCTTTGTCCCTAAATATTTGATGCCGTTGACTTTTCGGAGTCACCTAGTGCAG	23900 fluorescence intensity (a.u.)
TTACCTCGCGTACCCTCGCACCCGTCTCCCGCAGACAGATCGGAGTCACCTAGTGCAG	8480 fluorescence intensity (a.u.)
GCCGTCGCCGTCGCCGTCCTCCTCGTTGTCGTTGTCGTCGCGGAGTCACCTAGTGCAG	9000 fluorescence intensity (a.u.)
CGTTCATTCCGCATCCAATGGCAGCACTGGTTCCTAGCTTCGGAGTCACCTAGTGCAG	8110 fluorescence intensity (a.u.)
GATTGAGGGGAATGTTCCATGTTTTGTTGAACTCTTTTCCCGGAGTCACCTAGTGCAG	9320 fluorescence intensity (a.u.)
TGGGGATGGAGCTTGCCTGGGTGGTGGTGAGGGCGCAGTTCGGAGTCACCTAGTGCAG	8680 fluorescence intensity (a.u.)
GCTTCGCTTTGCGCTCTCTCTATCTCTCTCTCTTCCAAAACGGAGTCACCTAGTGCAG	8490 fluorescence intensity (a.u.)
TGCTGCTGGTTACTTGTATTAATACATTATAGAAAATGAGCGGAGTCACCTAGTGCAG	8070 fluorescence intensity (a.u.)
AGTTGTCCTGCTTTTTTGCTTTCCTAATCTGTTTCCATTTCGGAGTCACCTAGTGCAG	13300 fluorescence intensity (a.u.)
AAAAAGTCAACGGCGTCAAACATATTGAAACGGAGGGAGTCGGAGTCACCTAGTGCAG	8240 fluorescence intensity (a.u.)
CCCTAAACAGGTCAACCTCAGGTGTTGACTAGAGTACTAGCGGAGTCACCTAGTGCAG	8290 fluorescence intensity (a.u.)
ACTAGTTGAAGGAGTTGGGGCTATAAATGGGTGGTGCTATCGGAGTCACCTAGTGCAG	10900 fluorescence intensity (a.u.)
TTTTTTCTGTTTTTTTCTTTCCGTATCTTTTTCAGTTTTTCGGAGTCACCTAGTGCAG	14200 fluorescence intensity (a.u.)
GTAGCTCGTCGTCACTGCCCATAGTACTCTGGCTTAGCTACGGAGTCACCTAGTGCAG	8030 fluorescence intensity (a.u.)
ACTCCAGCATGATCCACAACACCACTCACCTCATGATTTTCGGAGTCACCTAGTGCAG	8770 fluorescence intensity (a.u.)
CACTGCTTCTCACCCAACTCGCGCGCGCCATTCCTTGCCTCGGAGTCACCTAGTGCAG	11600 fluorescence intensity (a.u.)
TTCTTCCCAGATCGTGCTTCTCCCACTCGGATCAGCCGCCCGGAGTCACCTAGTGCAG	8110 fluorescence intensity (a.u.)

Sequence	binding signal
TTTTTTTTCTTTCTGTTCTGTTTCTGTTGAGAAACAAAGACGGAGTCACCTAGTGCAG	8450 fluorescence intensity (a.u.)
TGTTTGACTTTTTTCTTGGTTAAAATTCTTTAAATTTGATCGGAGTCACCTAGTGCAG	18900 fluorescence intensity (a.u.)
GACACTAATGTGTGTGAAGGGGAGATTGTTGAATGGTTCCCGGAGTCACCTAGTGCAG	65200 fluorescence intensity (a.u.)
GGGCTGGAGATGGAGATGGAGATGGAGATGGAGGGTGGGTCGGAGTCACCTAGTGCAG	8660 fluorescence intensity (a.u.)
CGAGGGAGAGGGGAGAGGGGAGTGCGGCGGGTGAGGCGGGCGGAGTCACCTAGTGCAG	9650 fluorescence intensity (a.u.)
CGCCACCGTCCTGCTCACCGGCGTTCCGCCGGAACGACTTCGGAGTCACCTAGTGCAG	9640 fluorescence intensity (a.u.)
GCTACTACTGCTGCTGCTGCTACTTATCCACCGCTTTTTTCGGAGTCACCTAGTGCAG	13600 fluorescence intensity (a.u.)
GATCAAACGTTGGTTAAAAAGTCAACGGCGTCATACATTACGGAGTCACCTAGTGCAG	10700 fluorescence intensity (a.u.)
ATCCTGCGATTCCACCATATCCAATCCTCGTATCTTGGGTCGGAGTCACCTAGTGCAG	8310 fluorescence intensity (a.u.)
AGTAATTTGACTTTTTCCTTAATCAAACTTCTTTAAGTTTCGGAGTCACCTAGTGCAG	10600 fluorescence intensity (a.u.)
GCACCAACCATCTCACCCGTCCGACGTGGCAGCAGCAACCCGGAGTCACCTAGTGCAG	8770 fluorescence intensity (a.u.)
ACTCTCTCTCTCTCTCTGCTTCTTCTTGTGTTGTGCTTGTCGGAGTCACCTAGTGCAG	9800 fluorescence intensity (a.u.)
AGCAGTTAACCCACCGTACAACAAAATCAATCAGTTTCTTCGGAGTCACCTAGTGCAG	8270 fluorescence intensity (a.u.)
TCGGTGGGTGCCGGGCGGAGCGGTTTTTGAGGGAGGGGTCCGGAGTCACCTAGTGCAG	17600 fluorescence intensity (a.u.)
AACTAACTGGCACGCCCTCATATCACCAACCTTTGGACCTCGGAGTCACCTAGTGCAG	8560 fluorescence intensity (a.u.)
CTTCTGTCACGTACGCCCGTCCCTCATATGGCCAATCGCGCGGAGTCACCTAGTGCAG	13400 fluorescence intensity (a.u.)
GCTGGGTTTGTGGGTTTTCTCATAAGTTTAATCTCTATATCGGAGTCACCTAGTGCAG	17400 fluorescence intensity (a.u.)
GTGAGGACGGCCTGCGGGTGCATGCGGGCGCAACAAGTAGCGGAGTCACCTAGTGCAG	17500 fluorescence intensity (a.u.)
GATCATCTGGTGGTGTGTTCTACGGGTTGCAGCTTCTTTCCGGAGTCACCTAGTGCAG	10600 fluorescence intensity (a.u.)
AGTTTGTTTTTTTTCTGTCCTTGACATGGCCATTTTGTTACGGAGTCACCTAGTGCAG	9920 fluorescence intensity (a.u.)
CGGGCTCTGGTTTTACCGAATAAATGCTCTGGGCCTAATACGGAGTCACCTAGTGCAG	8020 fluorescence intensity (a.u.)

Sequence	binding signal
ATTTGACGCCGTTACTTTTTTTAAAAATGTTTGGCCGTTCCGGAGTCACCTAGTGCAG	8270 fluorescence intensity (a.u.)
GGTTGCTGTGGTTGGCGAGGTGGGGTGGGGCTTGGAGTAACGGAGTCACCTAGTGCAG	27400 fluorescence intensity (a.u.)
AACCCACCTCTTTCGTTTTCCGCGCGTACGCTTTTCAAACCGGAGTCACCTAGTGCAG	8710 fluorescence intensity (a.u.)
AACGTGGAAGTGGATTGGGTGGTGGGTGGGGATCCACCTACGGAGTCACCTAGTGCAG	22100 fluorescence intensity (a.u.)
CCTCCGCTTCTTCGCCGCCGCCGCCATCCCGCCCTAGCGACGGAGTCACCTAGTGCAG	9070 fluorescence intensity (a.u.)
TTTTTGGCTGGTCAAATTTGGCTAGTGTGGGGAGGGTTTTCGGAGTCACCTAGTGCAG	23600 fluorescence intensity (a.u.)
CCGCCGAGTCACTGCTCTCGTTCTTATCCACACTGCCCGACGGAGTCACCTAGTGCAG	9120 fluorescence intensity (a.u.)
TTGTGTAGGTTTTGTTTCTTTCTTCTTTTTTCGAAAAGAGCGGAGTCACCTAGTGCAG	8940 fluorescence intensity (a.u.)
AATCCCCGCACGCGTCTTTACTTCGCCTTCGTCTTTCCTCCGGAGTCACCTAGTGCAG	9340 fluorescence intensity (a.u.)
TTGACGCCGTTGACTTTTCTAAACATATTTGACTATTCGTCGGAGTCACCTAGTGCAG	22300 fluorescence intensity (a.u.)
CTCCTCTTCTTCTCTTCTCCTTCGTTGGGCGTGGGCGTCGCGGAGTCACCTAGTGCAG	12400 fluorescence intensity (a.u.)
TAGGCTGTATTCTTATCCACTCATGCAGTGCTCTGATAGGCGGAGTCACCTAGTGCAG	11000 fluorescence intensity (a.u.)
CTGCACTGTTTGCCTCAGTTGGGTTGGTTTGGTTTGGTTGCGGAGTCACCTAGTGCAG	48200 fluorescence intensity (a.u.)
TCTGTATGGTCTACTTGTTTGATTGATTGATAATTTTACACGGAGTCACCTAGTGCAG	9240 fluorescence intensity (a.u.)
CCGCACCTCTCTCTACACGCACGCGTCTCTCCCATCTCCCCGGAGTCACCTAGTGCAG	9030 fluorescence intensity (a.u.)
TTTCTTGATTTGGTTGGGATTGGTTGTTCTTGGGCTTATCCGGAGTCACCTAGTGCAG	18900 fluorescence intensity (a.u.)
AGTTGTGGAGCTGTCTAAACCCATCTCTACTTCTCTACTTCGGAGTCACCTAGTGCAG	8200 fluorescence intensity (a.u.)
GGCGCCGTCGTCTTCTTTCCCACGCCGCCGCCGCCGTCAACGGAGTCACCTAGTGCAG	8600 fluorescence intensity (a.u.)
CTAGTAGTGCACACAAGCGGCAGCAGGAGGGGAGGGTGGTCGGAGTCACCTAGTGCAG	9190 fluorescence intensity (a.u.)
GAGGGCAAGGGCGGCGGGTCTAACACAACACAATAAGAGTCGGAGTCACCTAGTGCAG	9470 fluorescence intensity (a.u.)
TCCCACTCAGCTGTCCGTCCGCCAATCACTGTACTTCTATCGGAGTCACCTAGTGCAG	22000 fluorescence intensity (a.u.)

Sequence	binding signal
CTGACATGCGTCGCCATTGACTTTCGCCGCCGCCGCCGCGCGGAGTCACCTAGTGCAG	9140 fluorescence intensity (a.u.)
GTGAAGCGATCTGTATTGGTGGAGGGGAGGGGAGGGGATGCGGAGTCACCTAGTGCAG	24000 fluorescence intensity (a.u.)
AATTTTTTTTTGCTTACAAAGGGTGAAACTTTCTCTCTCTCGGAGTCACCTAGTGCAG	8500 fluorescence intensity (a.u.)
TTGTTCTCTTTTTTTTTGCGTGCGTTGACTTTATCTTCAACGGAGTCACCTAGTGCAG	19900 fluorescence intensity (a.u.)
TTTGCTGCTGCTGCTTCTAGGGTTAGGGTTTGGGGTGGGGCGGAGTCACCTAGTGCAG	22100 fluorescence intensity (a.u.)
CACTCCACCATTGTCATCTTTACTATCGGTAATTGTTGATCGGAGTCACCTAGTGCAG	8440 fluorescence intensity (a.u.)
CAAATGGAGGCCCCTTTTAGATACGCTTCCTGTTACTTTCCGGAGTCACCTAGTGCAG	8710 fluorescence intensity (a.u.)
TGTTGTTTTGGTCTACAGTTGTCTTTTGAGTTGTTGTATTCGGAGTCACCTAGTGCAG	12200 fluorescence intensity (a.u.)
CACTAAACGGCCAAAATCTTCCATCGTATAGTTACGTCACCGGAGTCACCTAGTGCAG	8410 fluorescence intensity (a.u.)
GGGTTATGTTTCATTTGTATTATTTTCTTAATTCTTACACCGGAGTCACCTAGTGCAG	12700 fluorescence intensity (a.u.)
ATGGCATTGAGCATTACAGTTGAATTTGTGTAGTTTTTAGCGGAGTCACCTAGTGCAG	8390 fluorescence intensity (a.u.)
TGGTTTGCATCTCTTCTTGCTCTTTGGAGGATTTACTACTCGGAGTCACCTAGTGCAG	9510 fluorescence intensity (a.u.)
GACTTTTTAGCACATGTTTAACCGTTCGTCTTATTCAAAACGGAGTCACCTAGTGCAG	12100 fluorescence intensity (a.u.)
GTCGCGCCTGACGCCGCCGTTGCGCCTGCCACCGCCTGTCCGGAGTCACCTAGTGCAG	8220 fluorescence intensity (a.u.)
ACTCTCTCCGTCCTTAAATATTTGACGCCGTTGACTTTTTCGGAGTCACCTAGTGCAG	30600 fluorescence intensity (a.u.)
GCCTCCGCCGCCGCCGCCGCCGCCGCGTCGTCTCCGACCGCGGAGTCACCTAGTGCAG	9710 fluorescence intensity (a.u.)
CCACGCCACGCGCCGCTCTCACTCGGTCACTCTCACTCTTCGGAGTCACCTAGTGCAG	9750 fluorescence intensity (a.u.)
AGAATGGTCTTATATGTTGTGTAGTGGTGTGTGGGCGTGTCGGAGTCACCTAGTGCAG	8170 fluorescence intensity (a.u.)
TAGAGTGGTTGGTTGGGTACTTGGGTTGGGTTGGGTGGTCCGGAGTCACCTAGTGCAG	24300 fluorescence intensity (a.u.)
TTTTTCTTGTGCTCTATCCATCCATGCCATGCCATTCATCCGGAGTCACCTAGTGCAG	10200 fluorescence intensity (a.u.)
AATTAGTTTCTTGCTTCTTCTTTTTTCTTTTCTTTTTCATCGGAGTCACCTAGTGCAG	8210 fluorescence intensity (a.u.)
